Screen size: about 11,000 compounds; about 310 (2.8%) were called active. Rule as the data show it: active = activity change below about -85%; inactive = the rest. Shown is part of a subset that was picked to be rich in actives.

The test system of the experiment is intestinal alkaline phosphatase [Mus musculus]. The experiment in a line: activators of mouse IAP, confirmation, biochemical, luminescence, single concentration (AID 434970). The conditions noted are these: purified mouse IAP, CDP-Star luminescence, 30 min, at 10 µM; activation factor: measured here: IAP activation factor, stronger effect = higher value; activity change, negative = activation: stronger effect = lower value.
Consider `CCCCc1ccc(CC(=O)O)cc1`, for which the activation factor was 0.907 and the activity change, negative = activation was 9.3% (inactive).
Regarding `CC(=O)Nc1ccc(SCC(=O)OCC(=O)NC(=O)NCc2ccco2)cc1`, the activation factor stood at 0.893 and the activity change, negative = activation is 10.7% (inactive).
For the compound `COc1ccc(Cl)cc1NC(=S)NCCSc1ccc(C)cc1`, the activation factor is 1.43 and the activity change, negative = activation was -42.5% (inactive).
Turning to `CC(C)(C)c1ccc(OC(=O)c2cccnc2)cc1`, the activation factor was determined as 1.01 and the activity change, negative = activation was -0.6% (inactive).
In the case of `O=C(Oc1cccc(NC(=O)c2ccco2)c1)c1ccc(Br)c(S(=O)(=O)N2CCCCC2)c1`, the activation factor was 0.907 and the activity change, negative = activation is 9.3% (inactive).
For `O=C(CN1CCN(S(=O)(=O)c2ccc(Cl)cc2)CC1)NC(=O)NC1CCCCC1`, the activation factor is 0.929 and the activity change, negative = activation was 7.05% (inactive).
For `CC(C)Cc1ccc(CN2CCC(n3nccc3NC(=O)C3CCCC3)CC2)cc1`, the activation factor stood at 1.98 and the activity change, negative = activation is -98.2% (active).
As to `O=C(Nc1cccc(Cl)c1)NC1(C(=O)NCc2cccs2)CCCCC1`, the activation factor was 1.62 and the activity change, negative = activation is -61.7% (inactive).
In the case of `CN1C(=O)CSc2ccc(NC(=O)NCCC3=CCCCC3)cc21`, the activation factor worked out at 2.22 and the activity change, negative = activation is -122% (active).
The matching figures for `Cc1ccc(-c2nn3c(C)nnc3s2)cc1NC(=O)c1ccc(-c2cccc(Cl)c2)o1`: 0.849 and 15.2% (inactive).
The matching figures for `Cc1ccc(C)c(CN2CCC(CNC(=O)Nc3ccc(C)c(F)c3)CC2)c1`: 2.16 and -116% (active).
For `Cc1cccc(CN2CCC(CNC(=O)CCNC(=O)Cn3ccc4ccccc4c3=O)CC2)c1`, the activation factor came out at 0.974 and the activity change, negative = activation was 2.6% (inactive).
For the compound `C[C@@H]1CN([C@H](C)CO)C(=O)Cc2cc(NC(=O)Nc3ccccc3)ccc2O[C@@H]1CN(C)Cc1ccc2c(c1)OCO2`, the activation factor is 1.66 and the activity change, negative = activation was -66.3% (inactive).
For the compound `COc1ccc(-n2c(COc3ccccc3)nnc2SCC(N)=O)cc1`, the activation factor is 0.967 and the activity change, negative = activation is 3.3% (inactive).
`CSCC[C@H](NC(=O)C1CCN(S(=O)(=O)c2ccc(C)cc2C)CC1)c1nc2ccccc2[nH]1`: the activation factor was 2.02 and the activity change, negative = activation is -102% (active).
In the same order, the values of `COc1cc(-c2nnc(COC(=O)CSc3cc(C)c4ccccc4n3)o2)cc(OC)c1OC` are 0.99 and 0.95% (inactive).
The matching figures for `COC(=O)c1ccc(NC(=O)Nc2ccc(F)c(Cl)c2)cc1`: 1.86 and -86.3% (inactive).
Turning to `C#CCOCCOCCOCCNc1nc(N2CCN(C(=O)CCCCCCCCCCNC(=O)Cn3cc(C[C@@H](C)O)nn3)CC2)nc(N2CCN(C(=O)CCCCCCCCCCNC(=O)[C@H](CCCN=C(N)N)n3cc(C[C@@H](C)CC)nn3)CC2)n1`, the activation factor amounted to 5.68 and the activity change, negative = activation was -468% (active).
`CCN(CC)c1nc(N)c2c(N)n(-c3ccccc3C)c(=S)c(C#N)c2c1C#N`: the activation factor came out at 0.823 and the activity change, negative = activation is 17.8% (inactive).
For `CN1CCN(C(CNS(=O)(=O)c2ccc(F)cc2)c2cccnc2)CC1` (centres undefined), the activation factor came to 1.1 and the activity change, negative = activation was -10.1% (inactive).
Take `CN1CCN(CCc2nc3cc(NC(=O)COc4ccccc4)ccc3n2C)CC1`: the activation factor was 0.96 and the activity change, negative = activation is 4.05% (inactive).
`CCN(CC)S(=O)(=O)c1ccc(NC(=O)CN(c2cccc(F)c2)S(C)(=O)=O)cc1`: the activation factor turned out to be 0.911 and the activity change, negative = activation was 8.85% (inactive).
In the same order, the values of `COC(=O)c1ccc(NC(=S)NC2CCc3ccccc32)cc1` (centres undefined) are 1.51 and -50.8% (inactive).
In the same order, the values of `O=C(OCn1nnc2ccccc2c1=O)C1CCN(S(=O)(=O)c2cccs2)CC1` are 0.919 and 8.05% (inactive).
For the compound `c1ccc(-c2cc3c(NCC4COc5ccccc5O4)ncnc3s2)cc1` (centres undefined), the activation factor was 1.97 and the activity change, negative = activation was -97.1% (active).
`O=C(Nc1cccc(-c2cccc(F)c2)c1)C1CCN(Cc2ccc(CO)o2)CC1`: the activation factor was found to be 1.64 and the activity change, negative = activation is -64.3% (inactive).
`Cc1cc(C)cc(C(=O)N(NC(=O)Nc2ccc(Cl)cc2)C(C)(C)C)c1`: the activation factor amounted to 4.22 and the activity change, negative = activation was -322% (active).
On to `C[C@H](CO)N1C[C@H](C)[C@@H](CN(C)C(=O)Nc2ccc3c(c2)OCO3)Oc2ccc(NC(=O)Nc3ccc4c(c3)OCO4)cc2C1=O`, for which the activation factor is 1.75 and the activity change, negative = activation is -74.9% (inactive).
In the same order, the values of `CCn1c(CNc2ccc(OC)cc2)nnc1SCC(=O)Nc1ccc(F)cc1` are 1.08 and -7.7% (inactive).
For the compound `Cc1ccc(Cn2nc(C)c(NC(=O)C3CC3)c2C)cc1`, the activation factor stood at 1.06 and the activity change, negative = activation was -6.3% (inactive).
Take `Cc1cc2c(ncn2C)c(NS(=O)(=O)c2cc(Cl)ccc2Cl)c1C`: the activation factor is 0.946 and the activity change, negative = activation is 5.45% (inactive).
For the compound `CC(=O)NC1=NN(C(C)=O)C(c2cccs2)S1` (centres undefined), the activation factor worked out at 1.08 and the activity change, negative = activation was -8% (inactive).
Take `COc1ccc(Nc2nc(-c3cccs3)cs2)cc1`: the activation factor amounted to 0.881 and the activity change, negative = activation is 11.9% (inactive).
With `CC1OC23CCCCC2C(C#N)(C(=N)O3)C1(C#N)C#N` (centres undefined), the activation factor turned out to be 0.959 and the activity change, negative = activation is 4.1% (inactive).
As for `O=C(Nc1ccc2c(c1)CCC2)Nc1ccccc1F`, the activation factor was determined as 1.69 and the activity change, negative = activation was -68.5% (inactive).
`CCOC(=O)c1ccc(NC(=O)C2CCN(S(=O)(=O)CC)CC2)cc1`: the activation factor was 0.952 and the activity change, negative = activation is 4.8% (inactive).
Turning to `Cc1ccc(NC(=O)Cn2cnc(C(=O)Nc3ccc(C)c(C)c3)n2)cc1C`, the activation factor is 1.05 and the activity change, negative = activation is -4.9% (inactive).
The matching figures for `COc1ccccc1C(=O)N1CCN=C1SC`: 0.943 and 5.75% (inactive).
The matching figures for `COc1cccc(NC(=O)CC2COc3ccccc3O2)c1` (centres undefined): 1.15 and -15% (inactive).
Consider `Cc1ccc(NC(=O)CSCC(=O)O)c(C)c1`, for which the activation factor was found to be 1.07 and the activity change, negative = activation is -7.15% (inactive).
On to `O=C(Cn1cc(C(=O)c2ccco2)c2ccccc21)NCc1ccco1`, for which the activation factor is 0.907 and the activity change, negative = activation is 9.3% (inactive).
Turning to `COCC(=O)NC1CC2CCCC(C1)N2Cc1ccccc1` (centres undefined), the activation factor came out at 1.08 and the activity change, negative = activation is -8.2% (inactive).

(Values after PubChem BioAssay AID434970 (Sanford-Burnham Center for Chemical Genomics, 2010).)
